D2 PAM-1: positive allosteric modulators of human D2 dopamine receptor; HEK293 T-REx D2, calcium flux, EC20 dopamine potentiation; 340,000 compounds, 0.34% hits; potentiation, % at 10 µM;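 active = potentiation over 3 SD above the plate norm, cut at about 30% in these data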
Target sequence (P14416 whole entry, looked up): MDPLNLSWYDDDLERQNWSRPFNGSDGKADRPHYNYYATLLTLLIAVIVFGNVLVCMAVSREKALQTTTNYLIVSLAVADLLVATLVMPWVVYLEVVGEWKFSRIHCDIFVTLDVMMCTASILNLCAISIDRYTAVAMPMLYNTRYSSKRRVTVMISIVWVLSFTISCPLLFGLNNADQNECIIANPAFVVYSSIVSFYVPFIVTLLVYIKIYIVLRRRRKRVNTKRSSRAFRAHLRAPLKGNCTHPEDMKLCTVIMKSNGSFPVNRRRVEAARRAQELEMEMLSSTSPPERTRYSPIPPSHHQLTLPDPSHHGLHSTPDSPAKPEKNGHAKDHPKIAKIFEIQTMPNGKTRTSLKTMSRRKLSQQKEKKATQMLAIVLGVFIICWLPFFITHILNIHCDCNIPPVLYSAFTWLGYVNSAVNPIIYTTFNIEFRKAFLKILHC
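Tetracycline-induced HEK293 T-REx cells force-coupled to calcium signalling expressed D2; compounds were pin-added after a 10 s baseline, read kinetically 180 s, then an EC20 dopamine challenge followed with a further 180 s calcium read.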
D2 PAM-2: human D2 receptor positive allosteric modulation | P14416 | DiscoveRx D2 beta-arrestin cells, luminescence, 90 min; 100% = 57 uM dopamine signal | potentiation, % (concentration not given with the values) | 360,000 compounds, 0.23% hits | AID 624464; in the data active = potentiation above about 50%
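PathHunter beta-arrestin assay in DiscoveRx D2 cells. Compounds were added with an EC20 of dopamine (50 nM final) for 90 min at 37 deg C. Luminescence was read 1 h after detection reagent, with 57 uM dopamine as the EC100 control.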
D2 antagonist: antagonizes the human D2 dopamine receptor; P14416; HEK293 TREx D2 cells, calcium flux, dopamine EC80; inhibition, % at 10 µM; 340,000 compounds, 2% hits; in the data active = inhibition above about 30%; inactive = below that, where a call was filed
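Measurement of antagonist activity uses fluorescent calcium dye in inducible HEK293 T-REx D2 cells: 10 s baseline, compound addition with 180 s read, EC80 dopamine addition with a further 180 s read.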
D2 ag-1: human D2 receptor agonism in beta-arrestin assay | P14416 | DiscoveRx PathHunter D2 beta-arrestin, luminescence, 90 min; 100% = 57 uM dopamine signal | activation, % (concentration not given with the values) | 360,000 compounds, 0.084% hits | AID 624465; in the data active = activation above about 40%
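DiscoveRx PathHunter D2 beta-arrestin cells (2,100/well) attached overnight, then compound-stimulated 90 min at 37 C in HBSS/10 mM HEPES/0.1% Tween-20 buffer; beta-galactosidase complementation read by luminescence after 1 h at ambient temperature. Dopamine 57 uM final (EC100) as control.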
D2 ag-2: activates the human D2 dopamine receptor; P14416; HEK293 T-REx D2 cells, calcium flux agonist mode; activation, % at 2 µM; 340,000 compounds, 0.53% hits; AID 485358;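 active = activation over 3 SD above normal in the single-dose calcium agonist read, cut at about 30% in these data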
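In this primary screen, compounds producing a positive calcium signal within 180 s of addition to tetracycline-induced, force-coupled HEK293 Trex D2 cells are flagged; cells are dye-loaded with a no-wash calcium kit beforehand.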
Large screens that a line does not name were inactive. This is a sample that favours compounds with a hit; in the whole collection about 2.4% have one here.

Cc1ccc2nc(N3C(=O)C(O)=C(C(=O)c4ccco4)C3c3ccc(O)cc3)sc2c1 (stereo not given)	none (no result: D2 PAM-2, D2 ag-1)
O=C(Nc1cnn(Cc2c(Cl)cccc2Cl)c1)C(c1ccccc1)c1ccccc1	D2 PAM-1 33
Cc1cccc(OCCN2CCOCC2)c1C	D2 antagonist 41
O=C(NC(=S)NNC(=O)c1ccc(Cl)cc1Cl)c1cccnc1	none
COc1ccc(S(=O)(=O)N2CCCCCC2)cc1C(=O)N(C)Cc1ccc(Cl)cc1Cl	D2 antagonist 47
CCOc1cccc(-c2c(C(=O)N/N=C/c3cccs3)nnn2-c2nonc2N)c1	D2 antagonist 31.8
NC(=O)CC(NC(=O)Cc1cccc2ccccc12)c1ccc(NC2CCN(Cc3ccccc3)CC2)c([N+](=O)[O-])c1 (stereo not given)	D2 antagonist 32
N#C/C(=C/c1ccc(N2CCOCC2)o1)C(=O)Nc1ccccc1	D2 ag-2 40
CCSc1nnc(NC(=O)c2c(-c3ccccc3Cl)noc2C)s1	D2 antagonist 109.4
Cc1nc(SCC(=O)Nc2ccccc2Cl)oc1C	D2 antagonist 31
COc1ccc(-c2sc3ccc(OC)cc3c2-c2ccc(OC)c(F)c2)cc1	none
COc1ccc(NC(=O)c2ccc(Br)c(S(=O)(=O)N3CCOCC3)c2)cc1	D2 PAM-1 33
O=S(=O)(NCCc1c[nH]c2ccccc12)c1ccc(F)cc1	none (no result: D2 PAM-1, D2 antagonist, D2 ag-2)
Cc1oc(-c2cccc(F)c2)nc1CN1CCCCC1CCn1cccn1 (stereo not given)	D2 antagonist 45
COc1ccc(Cl)cc1NC(=O)C(C)N1CCN(c2ccccn2)CC1 (stereo not given)	D2 ag-2 31.3
CCOc1ccc(-c2c(C)nn3c(C)c(C(=O)NCCc4ccccc4)cnc23)cc1OCC	none (no result: D2 PAM-2, D2 antagonist, D2 ag-1)
Cc1cc([N+](=O)[O-])ccc1NC(=O)/C=C/c1cccs1	D2 antagonist 44
COc1ccccc1NC(=O)c1oc2ccccc2c1NC(=O)c1ccccc1C(F)(F)F	none (no result: D2 PAM-2, D2 antagonist, D2 ag-1)
O=C(Cn1c2[n+](c3ccc(C(F)(F)F)cc31)CCCCC2)c1ccc2c(c1)OCCO2	none
Cc1ccc(CN(C(=O)COc2ccc(Cl)c(C)c2)c2ccccn2)o1	none (no result: D2 PAM-2, D2 antagonist, D2 ag-1)
Cc1cc[n+](-c2[nH]c(=O)sc2/C=N/NC([S-])=Nc2ccccc2)cc1	none
Nc1c(C(=O)c2ccccc2)sc2nsc(SCCN3CCCC3)c12	D2 ag-2 37
O=C(C1COc2ccccc2O1)N1CCN(c2ccccc2)CC1 (stereo not given)	D2 antagonist 41
COc1cccc(CN(Cc2ccccc2F)S(=O)(=O)c2ccc(S(=O)(=O)NCc3ccccc3)cc2)c1	D2 antagonist 43
O=C(CCN1CCN(c2ccccc2)CC1)Nc1ccc(Cl)cc1	none
COc1ccc(Cl)cc1NC(=O)CSc1nnc(COc2ccccc2)n1N	D2 antagonist 53.7
S=C(Nc1cc(Cl)cc(Cl)c1)NC1CCN(Cc2ccccc2)CC1	D2 antagonist 72
O=C(COc1ccc(S(=O)(=O)N2CCCCC2)cc1)N1CCCC1	D2 antagonist 31
COc1cccc(/C=N/NC(=O)CN2CC(c3ccccc3)CC2=O)c1OC (stereo not given)	D2 antagonist 38
Cc1c(Cl)cccc1NC(=S)N1CCN(Cc2ccccc2)CC1	none
CCn1c(Cc2ccccc2)nnc1SCC(=O)Nc1ccccc1O	D2 antagonist 40.0
COc1ccc(CN2CCn3ncc(C(=O)Nc4cc(C)cc(C)c4)c3C2=O)cc1	D2 antagonist 37.7
CCOc1ccccc1NC(=O)C1CCCN(c2ncnc3onc(-c4ccc(F)cc4)c23)C1 (stereo not given)	none (no result: D2 PAM-2, D2 antagonist, D2 ag-1)
COc1ccc(CN2CCN(Cc3ccc4ccccc4c3)CC2)cc1OC	none
COc1ccccc1N1CCN(CC(=O)Nc2ccc3c(c2)OCCO3)CC1	none
COC(=O)c1[nH]c2cc(C)ccc2c1NC(=O)CN1CCN(c2ccccc2OC)CC1	D2 antagonist 70
COc1ccc(NC(=O)CSc2ncnc3sc(C)cc23)cc1	D2 antagonist 31.7
Cc1cccc(NC(=O)CN2C(=O)c3cccnc3Oc3ccc(Cl)cc32)c1C	none (no result: D2 PAM-2, D2 antagonist, D2 ag-1)
O=C(NC(=S)NC1CCN(Cc2ccccc2)CC1)c1ccc(F)cc1	none
Cc1cc(Cl)c2oc(C(=O)N(C)C3CCOC3)c(C)c2c1 (stereo not given)	D2 PAM-1 88

Screening data from PubChem.
